Data as given in PubChem BioAssay AID624418 (National Center for Advancing Translational Sciences (NCATS), 2012).
The whole screen tested about 410,000 compounds, of which about 530 (0.13%) were called active. About 5% were inconclusive and are not listed. Only a selection was taken, and actives are over-represented in it overall. Unmarked numbers belong to inactive results. Calls come from the whole dose curve; as a rule, active = well fitted inhibition curve with a large enough effect; inconclusive = small, poorly fitted or top-dose-only effect, or another doubt; inactive = no such curve, though single readings can be large or run the other way.

assay: qHTS of GLP-1 Receptor Inverse Agonists: Cytotox Screen; conditions: HEK293 cAMP-luciferase reporter cells, luminescence, 24 h; series mostly up to 38.3 µM; activity change, negative = inhibition: at the top concentration;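 note: loss of luciferase light is scored as toxicity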
From the text: The overall goal of this project was to develop a novel assay for discovering small molecule ligands for class B1 G protein-coupled receptors (GPCRs). Very few agonists (or inverse agonists) with generally weak activity for this entire group of physiologically important receptors are known to date. To establish proof-of-principle that this critical bottleneck can be overcome with a suitable screening approach, our studies focused on the class B1 receptor for glucagon-like peptide-1 (GLP-1R), a potential therapeutic target for diabetes and neurodegenerative disease.
The assay was developed using a cell-based functional readout. Toward this goal, stably transfected HEK293 cell clones were established that co-express (i) a cAMP-responsive luciferase reporter gene, and (ii) constitutively active GLP-1R that upon ligand interaction inhibit (inverse agonists) the luciferase activity. In addition, two control cell lines were developed: (i) one that express only the cAMP-responsive reporter gene to enable initial exclusion of GLP-1R independent effects of candidate probes; and (ii) one with the reported gene cloned with another constitutively active orphan receptor GPR119 to enable exclusion of GLP-1R independent inhibitor effects of candidate inverse agonists.
To that end, this assay was optimized for 1536-well format and screened against the MLSMR. Then the same collection was run in this cytotoxicity assay where inhibition was the undesired outcome.
NIH Molecular Libraries Probe Production Network [MLPCN]
NIH Chemical Genomics Center [NCGC]
PI Name: Martin Beinborn, Tufts Medical Center
Six ul of cell suspension (200 cells/uL in DMEM + 10% Nu serum + 1% pen-strep) is dispensed in a white solid 1536-well plate. The plates are incubated for 12 hours at 37 deg C at 5% CO2 followed by addition of 23 nL compounds. After 24 hr incubation at 37 deg C and 5% CO2, 3 uL of luciferase assay detection reagent is added. A luminescence read is obtained on the PerkinElmer Viewlux after 12 min incubation at room temperature.
% is set by controls: 0 for no effect and ±100 for the full control effect; potency is the fitted concentration of half-maximal effect.

Question: Which Potency does the source give for `Cc1cc(C)c2c(c1)cc(C)c1nnc(SCC(=O)Nc3cc(C)on3)n12` here?
Answer: The Potency was 10 µM (active).

Question: Which “activity change, negative = inhibition” value does the source give for `Cc1cccc(Cn2cccc(C(=O)Nc3ccc4c(c3)OCCO4)c2=O)c1` here?
Answer: Its value is 4.23%.

Question: Which “activity change, negative = inhibition” value does the source give for `Cc1nnc(NC(=O)c2cccn(Cc3cccc(F)c3)c2=O)s1` here?
Answer: The value was 4.13%.

Question: For `COc1ccc(-c2nc3cnccn3c2NC2CCCCC2)cc1-c1cccc(Cl)c1`, which “activity change, negative = inhibition” value is on record?
Answer: The value was 77.1%.

Question: Which “activity change, negative = inhibition” value does the source give for `c1cc2c(c(NC3=NCCCS3)c1)CCCC2` here?
Answer: The value was -18%.

Question: Which “activity change, negative = inhibition” value does the source give for `COc1ccccc1OC(=O)c1ccc(C)c(S(=O)(=O)N2CCOCC2)c1` here?
Answer: Its value is 0.53%.

Question: With `O=C(c1cc(S(=O)(=O)N2CCOCC2)ccc1F)N1CCC2(CC1)OCCO2` as the molecule, how does the “activity change, negative = inhibition” value read?
Answer: The value was -20.6%.

Question: With `O=C(Nc1ccc(Cl)cn1)Nc1cccs1` as the molecule, how does the “activity change, negative = inhibition” value read?
Answer: The value was 49.1%.

Question: For `CCN(CC)CCCC(C)n1c2nc(=O)[nH]c(=O)c-2nc2cc(Cl)ccc21` (stereo not given), which “activity change, negative = inhibition” value is on record?
Answer: Its value is 490%.

Question: With `Cc1ccc(NC(=O)N(Cc2ccc3c(c2)OCO3)C2CCN(Cc3ccccc3)CC2)cc1F` as the molecule, how does the “activity change, negative = inhibition” value read?
Answer: The value was -0.237%.

Question: For `CCC1(CC(C)c2ccccc2)C(=O)NC(=O)NC1=O` (stereo not given), which “activity change, negative = inhibition” value is on record?
Answer: The value was 9.72%.

Question: For `CCOc1ccc2nc(Nc3nc4ccc(NC(C)=O)cc4s3)sc2c1`, which “activity change, negative = inhibition” value is on record?
Answer: Its value is 37.9%.

Question: With `C=CC(=O)Nc1ccc(Nc2ccnc(Nc3ccc(N4CCN(C)CC4)cc3)n2)cc1` as the molecule, how does the Potency read?
Answer: Its Potency is 10 µM (active).

Question: With `O=C(Nc1nnc(-c2ccccc2)o1)c1cccc(S(=O)(=O)N2CCOCC2)c1` as the molecule, how does the Potency read?
Answer: Its Potency is 10 µM (active).

Question: Which “activity change, negative = inhibition” value does the source give for `CC(C)c1ccc(C=NNc2ccc([N+](=O)[O-])cn2)cc1` here?
Answer: The value was 44.1%.

Question: For `COc1cccc2sc3cc(NCC[C@@H]4CCCN4C)ccc3c(=O)c12`, which “activity change, negative = inhibition” value is on record?
Answer: Its value is 221%.

Question: With `Nc1ccc(-c2sc(N)nc2-c2ccccc2)cc1` as the molecule, how does the “activity change, negative = inhibition” value read?
Answer: The value was 184%.

Question: With `NC(=O)c1sc2nc3c(c(-c4ccccc4)c2c1N)CCC3` as the molecule, how does the “activity change, negative = inhibition” value read?
Answer: The value was 56.3%.

Question: With `O=C1N[C@H](Cc2c[nH]c3ccccc23)COC(=O)[C@H](Cc2ccc(F)cc2)C/C=C\C[C@H]1CC(=O)N(CCO)Cc1ccccc1` as the molecule, how does the “activity change, negative = inhibition” value read?
Answer: Its value is -58.3%.

Question: Which “activity change, negative = inhibition” value does the source give for `CCc1ccc(OCC(=O)N2CCN(CC(=O)Nc3ccccc3Cl)CC2)cc1` here?
Answer: The value was -14.3%.

Question: Which “activity change, negative = inhibition” value does the source give for `CCOC(=O)[C@]12Cc3cc(OC)ccc3[C@H]1N(C(C)C)C(=O)c1ccccc12` here?
Answer: The value was -28.2%.

Question: Which Potency does the source give for `O=C(Nc1ccc(OC(F)(F)F)cc1)c1ccc2c(c1)no[n+]2[O-]` here?
Answer: Its Potency is 11.2 µM (active).

Question: With `NS(=O)(=O)c1ccc(NC(=O)COC(=O)c2c3c(nc4ccccc24)/C(=C\c2ccc4c(c2)OCO4)CCC3)cc1` as the molecule, how does the “activity change, negative = inhibition” value read?
Answer: The value was 80.2%.

Question: Which Potency does the source give for `COc1ccc(CS(=O)/C(Cl)=C(/Cl)C(=O)Nc2ccc(OC)nc2)cc1` (stereo not given) here?
Answer: The Potency was 3.98 µM (active).

Question: With `C=CCC[C@@H](Cc1ccc(F)cc1)C(=O)OC[C@H](Cc1c[nH]c2ccccc12)NC(=O)[C@@H](CC=C)CC(=O)N(CCO)Cc1ccccc1` as the molecule, how does the “activity change, negative = inhibition” value read?
Answer: The value was 7.51%.
